In the library only some 1.1% were active in any assay of this set; here they are far more common.
GALK inhibitor = inhibitors of human galactokinase; Purified GALK, Kinase-Glo residual ATP luminescence; P51570; hit rate 0.007% among 270,000; Potency, µM (highest dose often 57.5 µM), without a hit: at the highest dose activity change, negative = inhibition, actives largely listed as inhibitors; note: potency is the fitted concentration of half-maximal effect
Target sequence (P51570 whole entry, looked up): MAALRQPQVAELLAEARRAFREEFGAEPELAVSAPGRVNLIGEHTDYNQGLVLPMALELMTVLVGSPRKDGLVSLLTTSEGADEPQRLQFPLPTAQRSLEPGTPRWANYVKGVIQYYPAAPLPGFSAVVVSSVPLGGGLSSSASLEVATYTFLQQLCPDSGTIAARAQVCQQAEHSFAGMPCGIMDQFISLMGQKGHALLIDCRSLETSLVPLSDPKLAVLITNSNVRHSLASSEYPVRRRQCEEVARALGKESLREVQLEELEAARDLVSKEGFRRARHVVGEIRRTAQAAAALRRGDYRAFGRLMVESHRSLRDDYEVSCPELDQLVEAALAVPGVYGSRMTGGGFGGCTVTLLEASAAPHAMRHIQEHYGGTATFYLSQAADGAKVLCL
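ATP-depletion format; final 35 uM ATP, 100 uM D-galactose, 5 nM enzyme; pH 8.0 HEPES/Mg2+ buffer; 60 min RT; luminescence read 10 min after detection reagent.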
TrxR1 substrate = substrates of rat thioredoxin reductase 1 | hit rate 0.01% among 390,000 | purified TrxR1 substrate turnover, NADPH consumption readout | Potency, µM (doses to about 114 µM), for inactives: top-dose activity change, negative = substrate turnover; note: potency is the fitted concentration of half-maximal effect; nearly all actives have a fitted effect of over 50% in size
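Rat TrxR1, dispensed at 90 nM, was prereduced with 400 uM NADPH (final) for 5 min at ~22 deg C, then incubated with compound 15 min before 400 uM selenite. A first-read NADPH fluorescence drop versus no-compound background flagged substrates.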
PI4K2A inh = blocks human PI4K2A kinase activity | Q9BTU6 | purified PI4K2A, ADP-Glo luminescence, 1 h; hits give low values | activity change, negative = inhibition, % at 76.9 µM | hit rate 0.13% among 420,000; in the data active = activity change below about -50%; inconclusive = mostly about -30% to -49%;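 note: -100% = wells without enzyme as full effect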
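Compounds are screened against recombinant PI4K2A using PI as substrate and ATP, the latter dispensed at 300 microM. Reactions run one hour at ambient temperature before ADP-Glo detection; full inhibition defined by wells lacking enzyme.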
TrxR1 inh = blocks rat thioredoxin reductase 1; O89049; recombinant rTrxR1, NADPH fluorescence consumption, selenite substrate; Potency, µM (highest dose often 114 µM), inactives show top-dose activity change, negative = inhibition, most hits filed as inhibitors; hit rate 1% among 390,000; note: potency is the fitted concentration of half-maximal effect; nearly all actives have a fitted effect of over 65% in size
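Rat TrxR1 (90 nM in the dispensed reagent) was pre-reduced with 400 uM NADPH for 5 min at room temperature, then incubated with compound for 15 min. After 400 uM selenite was added, NADPH fluorescence (Ex 340/Em 450 nm) was followed for 8 min.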
Starred values were filed as active, the others as inactive; ? = inconclusive; nt = no result shown; ! = a repeat was not active; [ ] = remark or other dose. Unless noted, calls come from the whole dose curve; as a rule, active = well fitted curve in the direction sought with a large enough effect; inconclusive = small, poorly fitted or top-dose-only effect, or another doubt; inactive = no such curve, though single readings can be large; an effect the other way counts as inactive or inconclusive. Unless noted, % is set by controls: 0 for no effect and ±100 for the full control effect.

SMILES	GALK inhibitor	TrxR1 substrate	PI4K2A inh	TrxR1 inh
O=C1CCCC2=C1C1(CCCC1)N=C(Nc1nc3cc(-c4ccccc4)ccc3o1)N2	nt	nt	-2	nt
CSc1oc(-c2ccc(F)cc2)nc1S(=O)(=O)c1ccc(F)cc1	2%	3%[57.1 µM]	-2	21%[57.1 µM]
COc1cc(N2C(=O)C=CC2=O)c(OC)cc1Cl	-1%	-2%	8	3.2µM*
O=C1S/C(=C\C=C\c2ccco2)C(=O)N1c1ccccc1	1%	0%	-26	50µM*
O=c1c(Cl)c(NCc2ccccc2)cnn1C12CC3CC(CC(C3)C1)C2	-1%	9%[57.1 µM]	-1	3%[57.1 µM]
Cn1cnnc1Sc1ccc(/C=C/C(=O)c2ccc(O)cc2)cc1[N+](=O)[O-]	-1%	-15%	-5	22µM*
COc1ccccc1NC(=O)Cn1nnc(C(=O)Nc2ccccc2Br)c1N	nt	1%	2	14%
COC(=O)c1ccc(CCc2cc(O)ccc2O)cc1	nt	-15%	-4	56µM*
N#Cc1cccc(NC(=S)Nc2ccccc2)c1	2%	-4%	1	45µM*
O=C(O)CCCN1C(=O)/C(=C\c2ccc(-c3nc4ccccc4s3)o2)SC1=S	1%	-8%	4	50µM*
COC(=O)C(CC(=O)c1ccc(Br)cc1)n1nc(C)cc1C (stereo not given)	7%	9%	20	8.9µM*
CCCc1[nH]nc2c1C(Cc1ccccc1)C(C#N)=C(N)O2 (stereo not given)	6%	-2%	-3	?
CC(C)C(=O)Nc1nnc(NC(=S)Nc2ccccc2)s1	-2%	2%[57.1 µM]	-2	10µM*
O=C1CCCN1CCC1CCN(C2CC(=O)N(c3ccc(Cl)cc3)C2=O)CC1 (stereo not given)	5%	2%	-5	40µM*
Cc1ccc(SC(CC(=O)c2ccc(C)cc2)C(=O)O)cc1 (stereo not given)	1%	-4%	-9	40µM*
COc1ccc(NC(=O)CC2Sc3ncnn3C2=O)cc1 (stereo not given)	-1%	11%[57.1 µM]	-2	1.6µM*
Cn1c(N)c(C#N)c2c(c1=S)CSC(C)(C)C2	4%	-13%	1	?
CCCCCCCCN1C(=O)[C@@H](CC(=O)N2CCN(C(=O)c3ccco3)CC2)C[C@@]2(C(=O)OC)C1=C[C@H](C(C)C)O[C@@H]2C1CC1	nt	nt	5	nt
CCOc1ccc(-n2c(SCC(=O)c3ccc4ccccc4c3)nnc2-c2ccco2)cc1	nt	nt	-3	nt
CCOc1ccccc1-n1c(CN2CCN(C(=O)c3ccco3)CC2)nc2ccccc2c1=O	-2%	10%	3	20µM*
C#CCNC(=O)C[C@H]1C[C@@]2(C(=O)OC)C(=C[C@H](C(C)C)O[C@@H]2C2CC2)N(CCCCCCCC)C1=O	nt	nt	-1	nt
CS(=O)(=O)c1ccc(C(=O)OCc2nnc(-c3ccc(Cl)cc3)o2)cc1[N+](=O)[O-]	3%	8%[57.1 µM]	4	1.8µM*
O=S1(=O)CCOC[C@H](c2ccccc2)N1Cc1ccc(Cl)c(Cl)c1	nt	-1%	nt	31%
CC(=O)CSc1nsc(SCC(C)=O)c1C#N	-3%	-7%	-4	71µM*
O=C(NNS(=O)(=O)c1ccccc1)c1ccc([N+](=O)[O-])cc1	0%	6%	-4	19%
SMILES	GALK inhibitor	TrxR1 substrate	PI4K2A inh	TrxR1 inh
Cc1ccc2nc(Cl)c3nnnn3c2c1	6%	3%	-3	8.9µM*
CCn1c(SCC(=O)N/N=C/C=C/c2ccco2)nc2ccccc21	-3%	-9%	-18	45µM*
O=C(NCCCO)c1ccc2nc(-c3ccco3)c(-c3ccco3)nc2c1	-2%	-9%	-5	2.8µM*
CC(C)C1Oc2ccccc2N(CC(=O)N(Cc2ccccn2)CC2CCCO2)C1=O (stereo not given)	4%	0%	1	19%
C[C@@H](Nc1nc(Cl)nc2nc[nH]c12)c1ccccc1	nt	-5%	nt	3%
CCCCC1=CC2=C(c3ccco3)C(=O)C(C)(OC(=O)c3ccc(OC)cc3)C(=O)C2=CN1Cc1ccc(OC)cc1 (stereo not given)	-1%	nt	nt	nt
COc1cc(C2C(C#N)=C(N)N(c3ccc(F)cc3)C3=C2S(=O)(=O)CC3)ccc1O (stereo not given)	-2%	7%	-1	11µM*
O=C(C#Cc1ccccc1)c1cccc([N+](=O)[O-])c1	0%	-4%	21	0.1µM*
CCOc1cc(/C=C2\N=C(C)OC2=O)cc(Cl)c1OCC(=O)OC	nt	3%[57.1 µM]	2	?
O=Nc1ccc2oc(=O)ccc2c1	nt	?	-4	?
COc1ccccc1CN1COc2ccc3c(oc(=O)c4ccccc43)c2C1	nt	11%	-16	19%
CCCc1nc2c(sc3nc4c(cc32)COC(C)(C)C4)c(=O)n1Cc1ccco1	-1%	6%	-14	11µM*
C=CCNc1oc(-c2cccc(F)c2)nc1C#N	nt	-1%	2	7.1µM*
CN(Cc1ccccc1)C(=O)c1ccccc1NC(=O)c1ccco1	0%	0%	2	2%
CC(C)S(=O)(=O)c1oc(-c2cccs2)nc1S(=O)(=O)c1ccc(F)cc1	nt	29%	41	0.71µM*
CN(C)c1ccc(/C=C/c2ccnc3cc(Cl)ccc23)cc1	nt	-3%[0.0914 µM]	nt	-11%
COc1ccc(N(C(=O)CCl)C(C(=O)NC2CCCCC2)c2cccnc2)cc1 (stereo not given)	1%	2%	15	16µM*
COc1ccccc1NC(=O)/C=C\c1ccco1	4%	-4%	-11	3.5µM*
CC(CCC(C)[n+]1cccc(C#N)c1)[n+]1cccc(C#N)c1 (stereo not given)	nt	1%	nt	-2%
O=C(CCl)N=c1sccn1Cc1ccc(Cl)cc1Cl	1%	1%	10	32µM*
CCC(C)(C)NC(=O)c1ccc(Sc2nncn2C)c([N+](=O)[O-])c1	0%	-22%[57.1 µM]	4	3%[57.1 µM]
COc1ccc2c(c1)O/C(=C\c1ccco1)C2=O	nt	1%[57.1 µM]	-2	-6%[57.1 µM]
CCOC(=O)c1[nH]c(C)c(/C(O)=C2\C(=O)C(=O)N(CCCN(CC)CC)C2c2cccnc2)c1C (stereo not given)	nt	1%	-2	0%
CC(=O)O[C@@H]1C(=O)O[C@@H]2[C@H]1OC(=O)[C@@H]2OC(C)=O	nt	nt	-2	nt
CCn1c(SCC(=O)N/N=C/C=C/c2ccco2)nnc1-c1ccc(OC)cc1	-3%	1%	-19	11%
Cc1ccc2[nH]c(=O)c(CN(CCCO)Cc3nnnn3Cc3ccco3)cc2c1	nt	0%	nt	28µM*
Cc1nc([N+](=O)[O-])cn1CC(=O)c1ccc(Br)cc1	nt	4%	-1	9%

Screening results from PubChem.
